Source: PubChem BioAssay (EPA / NIEHS)
“And” between values parts separate entries of the source, which are not always exact repeats. Equal entries are not always repeated. Inconclusive results are not listed. More than one record can exist for a structure, and the calls need not agree. The source made the active and inactive calls. The calls were made as follows, unless noted: active = hit-call score of the fitted dose curve at least 0.9, where 1 is the maximum; inactive = score below 0.9.

Columns and labels:
[1] = read-out: Pyruvate Dehydrogenase Kinase 4 (PDK4), PDK4 (gene 5166); assay: LTEA_HepaRG_PDK4: Life Technologies and Expression Analysis (LTEA) Assay for Pyruvate Dehydrogenase Kinase 4 (PDK4) using HepaRG (AID 2283525); conditions: mRNA level, 48 h; actives raise or lower the signal
In short: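 In this multiplexed human HepaRG expression assay, cells are treated 48 h with test chemicals across an eight-point range starting at 100 uM. PDK4 mRNA changes, normalized to ACTB/GAPDH/POLR2A, are fitted in both directions relative to vehicle.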

[2] = read-out: NAD(P)H dehydrogenase [quinone] 1 (NQO1), NQO1 (gene 1728); assay: LTEA_HepaRG_NQO1: Life Technologies and Expression Analysis (LTEA) Assay for NAD(P)H dehydrogenase [quinone] 1 (NQO1) using HepaRG (AID 2283526); conditions: mRNA level, 48 h; actives raise or lower the signal
In short: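 Differentiated human HepaRG cells in serum-free induction medium, dosed in duplicate for 48 h at 8 half-log concentrations up to 100 uM in 0.5% DMSO. NQO1 mRNA by qRT-PCR normalized to ACTB, GAPDH, POLR2A; bidirectional fit versus DMSO baseline.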

[3] = read-out: Nuclear factor erythroid 2-related factor 2 (Homo sapiens) (UniProt Q16236); assay: LTEA_HepaRG_NFE2L2: Life Technologies and Expression Analysis (LTEA) Assay for Nuclear factor erythroid 2-related factor 2 (NFE2L2) Transcription Factor using HepaRG (AID 2283527); conditions: mRNA level, 48 h; actives raise or lower the signal;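 also: TaqMan qRT-PCR transcript level normalised to ACTB GAPDH and POLR2A housekeeping genes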
In short: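 Transcript level of NFE2L2 is the read-out, measured by microfluidic TaqMan qRT-PCR and normalized to three housekeeping genes. Human HepaRG cultures received test chemical for 48 h at up to 100 uM in half-log steps. Gain or loss of signal is fitted relative to 0.5% DMSO.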

[4] = read-out: succinate dehydrogenase complex iron sulfur subunit B (SDHB), SDHB (gene 6390); assay: LTEA_HepaRG_SDHB: Life Technologies and Expression Analysis (LTEA) Assay for succinate dehydrogenase complex iron sulfur subunit B (SDHB) using HepaRG (AID 2283528); conditions: mRNA level, 48 h; actives raise or lower the signal
In short: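 HepaRG cells (~100,000/well, plated 48 h) exposed in duplicate for 48 h in serum-free induction medium to 8-point half-log series from 100 uM in 0.5% DMSO; mRNA by qRT-PCR normalised to ACTB, GAPDH, POLR2A; bidirectional fit versus DMSO.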

[5] = read-out: Signal transducer and activator of transcription 3 (Homo sapiens) (UniProt P40763); assay: LTEA_HepaRG_STAT3: Life Technologies and Expression Analysis (LTEA) Assay for Signal transducer and activator of transcription (STAT3) using HepaRG (AID 2283529); conditions: mRNA level, 48 h; actives raise or lower the signal
In short: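 Read-out is STAT3 mRNA level by qRT-PCR, normalized to three housekeeping genes, in human HepaRG liver cells treated for 48 h. Concentrations ran from 100 uM downward in half-log steps; curves were fitted for gain or loss relative to 0.5% DMSO.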

[6] = read-out: solute carrier (SLCO1B1), SLCO1B1 (gene 10599); assay: LTEA_HepaRG_SLCO1B1: Life Technologies and Expression Analysis (LTEA) Assay for solute carrier (SLCO1B1) using HepaRG (AID 2283530); conditions: mRNA level, 48 h; actives raise or lower the signal
In short: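 Differentiated human HepaRG cells, plated 48 h, switched to serum-free induction medium and exposed in duplicate for 48 h to 8 half-log concentrations (top 100 uM) in 0.5% DMSO. SLCO1B1 mRNA by TaqMan qRT-PCR, normalized to ACTB/GAPDH/POLR2A.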

[7] = read-out: sulfotransferase 2A1 (SULT2A1), SULT2A1 (gene 6822); assay: LTEA_HepaRG_SULT2A1: Life Technologies and Expression Analysis (LTEA) Assay for sulfotransferase 2A1 (SULT2A1) using HepaRG (AID 2283531); conditions: mRNA level, 48 h; actives raise or lower the signal
In short: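 Differentiated human HepaRG cells in serum-free induction medium were exposed for 48 h to eight half-log concentrations (top 100 uM, 0.5% DMSO). SULT2A1 mRNA was measured by qRT-PCR, normalized to ACTB, GAPDH and POLR2A, and fitted bidirectionally against DMSO.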

[8] = read-out: Transforming Growth Factor (TGFA), TGFA (gene 7039); assay: LTEA_HepaRG_TGFA: Life Technologies and Expression Analysis (LTEA) Assay for Transforming Growth Factor (TGFA) using HepaRG (AID 2283532); conditions: mRNA level, 48 h; actives raise or lower the signal
In short: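 HepaRG (human liver line), 48 h exposure, 8 conc. half-log down from 100 uM, 0.5% DMSO vehicle, duplicates; serum-free induction medium. TGFA mRNA by TaqMan qRT-PCR, ACTB/GAPDH/POLR2A normalization; gain/loss fit vs DMSO.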

[9] = read-out: Transforming Growth Factor (TGFB1), TGFB1 (gene 7040); assay: LTEA_HepaRG_TGFB1: Life Technologies and Expression Analysis (LTEA) Assay for Transforming Growth Factor (TGFB1) Transporter using HepaRG (AID 2283533); conditions: mRNA level, 48 h; actives raise or lower the signal
In short: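 Differentiated human HepaRG cells in serum-free induction medium were exposed in duplicate for 48 h to eight concentrations (top 100 uM, half-log steps, 0.5% DMSO). TGFB1 mRNA was quantified by qRT-PCR, normalized to ACTB, GAPDH, POLR2A, and fitted bidirectionally against DMSO.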

[10] = read-out: TIMP1, TIMP1 (gene 7076); assay: LTEA_HepaRG_TIMP1: Life Technologies and Expression Analysis (LTEA) Assay for TIMP1 using HepaRG (AID 2283534); conditions: mRNA level, 48 h; actives raise or lower the signal;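 also: TaqMan qRT-PCR signal normalized to ACTB GAPDH and POLR2A housekeeping genes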
In short: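 Differentiated human HepaRG cells in serum-free induction medium were exposed 48 h to chemicals (8 half-log concentrations, top 100 uM, 0.5% DMSO). TIMP1 mRNA was quantified by TaqMan qRT-PCR, normalized to ACTB/GAPDH/POLR2A; bidirectional fit versus DMSO.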

[11] = read-out: Tumor necrosis factor receptor 1 (TNFRSF1A), TNFRSF1A (gene 7132); assay: LTEA_HepaRG_TNFRSF1A: Life Technologies and Expression Analysis (LTEA) Assay for Tumor necrosis factor receptor 1 (TNFRSF1A) using HepaRG (AID 2283535); conditions: mRNA level, 48 h; actives raise or lower the signal
In short: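 Differentiated human HepaRG cells were exposed in duplicate for 48 h in serum-free induction medium to eight concentrations (top 100 uM, half-log steps, 0.5% DMSO). TNFRSF1A mRNA was quantified by qRT-PCR, normalized to ACTB, GAPDH and POLR2A, then fitted bidirectionally against DMSO.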

[12] = read-out: Thyroid Hormone Responsive (THRSP), THRSP (gene 7069); assay: LTEA_HepaRG_THRSP: Life Technologies and Expression Analysis (LTEA) Assay for Thyroid Hormone Responsive (THRSP) using HepaRG (AID 2283536); conditions: mRNA level, 48 h; actives raise or lower the signal
In short: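 mRNA induction or loss relative to 0.5% DMSO vehicle was fitted bidirectionally across an eight-point curve whose highest exposure was 100 uM. Human HepaRG liver cells received chemicals in duplicate over 48 h before RNA extraction.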

[13] = read-out: Cellular tumor antigen p53 (Homo sapiens) (UniProt P04637); assay: LTEA_HepaRG_TP53: Life Technologies and Expression Analysis (LTEA) Assay for Tumor Protein P53 (TP53) using HepaRG (AID 2283537); conditions: mRNA level, 48 h; actives raise or lower the signal
In short: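 Differentiated HepaRG cells in serum-free induction medium exposed 48 h in duplicate to 8 half-log concentrations, top 100 uM, 0.5% DMSO. TP53 mRNA by TaqMan qRT-PCR (Fluidigm), normalized to ACTB, GAPDH, POLR2A; fitted bidirectionally versus DMSO.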

[14] = read-out: UDP glucuronosyltransferase (UGT1A1), UGT1A1 (gene 54658); assay: LTEA_HepaRG_UGT1A1: Life Technologies and Expression Analysis (LTEA) Assay for UDP glucuronosyltransferase (UGT1A1) using HepaRG (AID 2283538); conditions: mRNA level, 48 h; actives raise or lower the signal
In short: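 HepaRG cells, 0.5% DMSO vehicle, 48 h exposure in serum-free induction medium to 8-point half-log series topping at 100 uM, in duplicate. UGT1A1 mRNA by Fluidigm qRT-PCR, normalized to ACTB/GAPDH/POLR2A; bidirectional fit versus DMSO.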

[15] = read-out: UDP glucuronosyltransferase (UGT1A6), UGT1A6 (gene 54578); assay: LTEA_HepaRG_UGT1A6: Life Technologies and Expression Analysis (LTEA) Assay for UDP glucuronosyltransferase (UGT1A6) using HepaRG (AID 2283539); conditions: mRNA level, 48 h; actives raise or lower the signal
In short: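 Human HepaRG cells were dosed for 48 h in serum-free induction medium with 0.5% DMSO vehicle, eight-point half-log series from 100 uM, in duplicate. UGT1A6 mRNA was measured by qRT-PCR, normalized to ACTB, GAPDH, POLR2A, and fitted bidirectionally against DMSO.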

[16] = read-out: X-box binding protein 1 (XBP1), XBP1 (gene 7494); assay: LTEA_HepaRG_XBP1: Life Technologies and Expression Analysis (LTEA) Assay for X-box binding protein 1 (XBP1) using HepaRG (AID 2283540); conditions: mRNA level, 48 h; actives raise or lower the signal
In short: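 Differentiated human HepaRG cells in serum-free induction medium were exposed in duplicate for 48 h to eight half-log concentrations up to 100 uM in 0.5% DMSO. XBP1 mRNA was quantified by qRT-PCR, normalised to ACTB, GAPDH and POLR2A, with bidirectional fitting against DMSO.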

[17] = LTEA_HepaRG_LDH_cytotoxicity: Cytotoxicity Assessment in the Life Technologies and Expression Analysis (LTEA) Assay (AID 2283563; active = hit-call score of the fitted dose curve at least 0.9, where 1 is the maximum;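 as to AC50: LDH activity released into spent culture medium as a marker of cell death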)
In short: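 Differentiated human HepaRG cells, plated 48 h beforehand, were switched to serum-free induction medium and exposed for 48 h to eight half-log concentrations (top 100 uM) in 0.5% DMSO. LDH was measured in spent medium; activity was fitted relative to DMSO vehicle.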

[18] = TOX21_p53_BLA_p2_viability: Viability Assessment in the Tox21 HCT-116 p53 Agonism Beta-lactamase Assay, Phase 2 (AID 2283591; active = hit-call score of the fitted dose curve at least 0.9, where 1 is the maximum;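 also: compound exposure lasted 16 h at 37 °C; actives lower the ATP signal meaning cytotoxicity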)
In short: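 Cytotoxicity readout: CellTiter-Glo ATP luminescence, 30 min at room temperature, after the beta-lactamase read. Cells were HCT116 exposed 16 h at 37C to compounds pin-transferred at 217-fold dilution from DMSO stocks.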

[19] = molecular target: Cellular tumor antigen p53 (Homo sapiens) (UniProt P04637); assay: TOX21_p53_BLA_p2_ratio: Tox21 HCT-116 p53 Agonism Beta-lactamase Assay, Ratio, Phase 2 (AID 2283592; active = hit-call score of the fitted dose curve at least 0.9, where 1 is the maximum)
In short: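 HCT116 cells carrying a p53-responsive beta-lactamase reporter were plated, incubated 5 h at 37C, then dosed with compounds in DMSO (217-fold dilution) for 16 h. CCF4-AM substrate was added for 2 h at room temperature; the 460/530 nm emission ratio gave gain-of-signal activity relative to DMSO.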

[20] = ATG_XTT_Cytotoxicity: Cytotoxicity Assessment in the Attagene TRANS-FACTORIAL HepG2 Assay (AID 2283584; active = hit-call score of the fitted dose curve at least 0.9, where 1 is the maximum;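 as to AC50: cells exposed to compound for 24 h before reading; active means loss of viability signal versus DMSO baseline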)
In short: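 HepG2 human liver cells, transiently transfected with multiple GAL4-UAS reporter units, were dosed and read at 24 h by XTT as cell number. Loss of signal was fitted relative to DMSO negative control baseline.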

Measured: AC50

Chain of Signal transducer and activator of transcription 3 (Homo sapiens) (P40763 whole entry, looked up): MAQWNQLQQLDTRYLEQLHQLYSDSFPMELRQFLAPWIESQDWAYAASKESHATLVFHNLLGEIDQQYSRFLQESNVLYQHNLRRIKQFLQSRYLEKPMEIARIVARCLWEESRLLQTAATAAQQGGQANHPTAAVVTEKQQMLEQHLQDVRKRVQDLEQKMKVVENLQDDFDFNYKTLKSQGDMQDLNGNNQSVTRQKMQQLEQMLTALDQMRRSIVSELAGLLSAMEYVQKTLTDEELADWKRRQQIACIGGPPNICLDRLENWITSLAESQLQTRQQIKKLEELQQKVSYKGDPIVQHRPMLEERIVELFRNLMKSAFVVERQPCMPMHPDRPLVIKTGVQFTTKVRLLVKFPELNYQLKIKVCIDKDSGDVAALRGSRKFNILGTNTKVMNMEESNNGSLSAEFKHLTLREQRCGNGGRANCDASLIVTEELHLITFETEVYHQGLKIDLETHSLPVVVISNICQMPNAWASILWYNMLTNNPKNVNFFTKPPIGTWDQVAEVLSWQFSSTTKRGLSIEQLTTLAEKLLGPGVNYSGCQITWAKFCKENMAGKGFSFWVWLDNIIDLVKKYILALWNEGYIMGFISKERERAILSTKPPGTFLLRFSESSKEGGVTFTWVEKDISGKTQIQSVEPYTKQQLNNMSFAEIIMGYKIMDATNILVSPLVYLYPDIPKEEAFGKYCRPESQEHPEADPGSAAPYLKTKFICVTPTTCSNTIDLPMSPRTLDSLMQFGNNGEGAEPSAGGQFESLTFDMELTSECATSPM
Chain of Cellular tumor antigen p53 (Homo sapiens) (P04637 whole entry, looked up): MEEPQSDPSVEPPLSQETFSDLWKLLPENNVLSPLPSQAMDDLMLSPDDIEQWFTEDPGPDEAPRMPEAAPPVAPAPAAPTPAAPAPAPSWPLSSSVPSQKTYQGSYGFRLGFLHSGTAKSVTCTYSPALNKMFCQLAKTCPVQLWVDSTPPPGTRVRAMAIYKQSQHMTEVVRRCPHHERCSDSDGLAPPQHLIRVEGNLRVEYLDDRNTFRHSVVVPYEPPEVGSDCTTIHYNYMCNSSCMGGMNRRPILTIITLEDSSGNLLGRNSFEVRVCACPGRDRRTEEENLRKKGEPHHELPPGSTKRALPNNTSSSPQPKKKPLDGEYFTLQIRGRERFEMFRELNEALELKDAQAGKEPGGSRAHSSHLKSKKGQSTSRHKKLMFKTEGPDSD
Chain of Nuclear factor erythroid 2-related factor 2 (Homo sapiens) (Q16236 whole entry, looked up): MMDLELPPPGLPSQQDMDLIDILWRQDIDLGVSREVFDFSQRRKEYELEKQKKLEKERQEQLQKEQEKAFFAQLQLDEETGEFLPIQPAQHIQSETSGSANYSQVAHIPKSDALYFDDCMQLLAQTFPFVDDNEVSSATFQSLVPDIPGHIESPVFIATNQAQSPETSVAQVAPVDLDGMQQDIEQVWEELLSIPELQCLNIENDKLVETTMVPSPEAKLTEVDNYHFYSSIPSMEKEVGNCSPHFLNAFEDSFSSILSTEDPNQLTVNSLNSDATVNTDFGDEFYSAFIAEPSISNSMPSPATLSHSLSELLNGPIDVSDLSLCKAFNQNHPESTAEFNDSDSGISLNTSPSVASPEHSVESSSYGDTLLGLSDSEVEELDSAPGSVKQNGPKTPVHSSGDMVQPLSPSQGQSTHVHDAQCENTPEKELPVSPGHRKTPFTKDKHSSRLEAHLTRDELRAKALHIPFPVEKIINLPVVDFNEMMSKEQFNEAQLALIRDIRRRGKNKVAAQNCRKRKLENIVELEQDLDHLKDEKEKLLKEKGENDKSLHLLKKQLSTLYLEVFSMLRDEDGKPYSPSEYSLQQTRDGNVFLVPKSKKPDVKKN

C=CC(N)=O
not listed: [20]
inactive: all other assays above

Clc1ccc(C(Cl)(Cl)Cl)cc1
inactive: all assays above

Oc1ccc(C(c2ccc(O)cc2)(C(F)(F)F)C(F)(F)F)cc1
inactive: [1] | [3] | [5] | [6] | [10] | [11] | [12] | [20] | [18] | [19]
active: [2] 78.9 µM | [7] 88.4 µM | [8] 82.4 µM | [9] 76.5 µM | [13] 94.5 µM | [14] 87.5 µM | [15] 74.5 µM | [16] 77.7 µM | [17] 77 µM | [20] 60.9 µM and 100 µM | [18] 65.1 µM | [19] 63 µM
